Measured values: PubChem BioAssay (NCI)
Compounds without any hit were thinned out: in the full panel of roughly 83,000, 20% have a hit.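 Interpretation: 100, growth as untreated; towards 0, rising growth inhibition; 0, no net growth; 0 to -100, cell death. Compounds scoring below 10 were considered active.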 Unmarked numbers belong to inactive results. Calls of active or inactive are those of the source.

test system: IGROV1 ovarian; assay: NCI-60 one-dose screen, 48 h (100 = growth as untreated, 0 = no growth, -100 = all killed); details: 10 µM unless noted
Protocol: Growth inhibition of the IGROV1 human tumor cell line is measured as a screen for anti-cancer activity. Cells are grown in 96 well plates and exposed to the test compound for 48 hours. Compounds are tested at a single concentration, which is 10^-5 M for most compounds. The reported endpoint is percent growth (GI% or GIPRCNT), where numbers from 0 - 100% represent growth inhibition, and numbers from -100% - 0 represent cell death. For example, a value of 40 represents 60% growth inhibition. A value of 0 means no net growth occurred over the course of the experiment. A value of -40 indicates 40% of cells at the beginning of the experiment died by the end of the experiment. A value of -100 means all cells are dead at the end of the experiment.
NCI-60 Human Tumor Cell Lines Screen was performed using the standard one-dose NCI protocol, which is described in more detail at https://dtp.cancer.gov/discovery_development/nci-60/default.htm.
Compounds with GIPRCNT values below 10 were considered active. Activity score was based on GIPRCNT using the following formula: […]
Score is 0 for GIPRCNT values of 100 or above, 50 for GIPRCNT values of 0, and 100 for GIPRCNT values of -100.

Row | SMILES | growth
1 | COc1cc(-c2nc(SCCC(C)C)nc(N3CCOCC3)c2C#N)cc(OC)c1OC | 79.6%
2 | COc1ccc2nc3cc(Cl)ccc3c(NCCN)c2c1 | -27% (active)
3 | CC(C)(C)c1cc(C=Nc2cccc(C(F)(F)F)c2)c(O)c(C(C)(C)C)c1 | 105%
4 | CC[C@@H](c1ccc2cc(OC)ccc2c1)C(C)(C)C(=O)F | 28.3%
5 | CCCCNC1=C(OCC)C(=O)c2ccccc2C1=O | 115%
6 | COC(=O)/C=C1/SC(=Nc2cccc(Cl)c2)N(CCc2c[nH]c3ccc(O)cc23)C1=O | 4.15% (active)
7 | CCOC(=O)C1=C(c2ccccc2)N=c2s/c(=C/c3ccc(Br)cc3)c(=O)n2C1c1ccc(O)cc1 (stereo not given) | 93.1%
8 | CCCCCCCCn1ccc2cc(NC(=O)Cn3cc(CN4CCC(C)CC4)nn3)ccc21 | 39.6%
9 | Cc1cc(N2CCCCC2)nc(N2CCN(CC(=O)Nc3ccc4c(ccn4Cc4ccccc4)c3)CC2)n1 | 64.5%
10 | CCOC(=O)Cn1c(=O)c2c3ccccc3n(C)c2n2nnc(-c3ccccc3)c12 | 58.6%
11 | C[N+](C)(C/C=C/c1ccccc1)Cc1ccccc1 | 94.5%
12 | CCCCCCCCNc1cc2c3c(c1)CCCN3CCC2 | 29.7%
13 | COc1ccc2[nH]cc(-c3nc(-c4cn(C)c5ccncc45)cs3)c2c1 | -38.5% (active)
14 | N#Cc1c(Nc2ccc(F)cc2)n[nH]c1-c1cccs1 | 71.8%
15 | CCOC(=O)C1CCN(c2ccc(N3C[C@@H](CNCc4ccc(C(=N)N)cc4)OC3=O)cc2)CC1 | 101%
16 | Cc1ccc(O)c(NC(=O)c2ccc(CNc3ccnc(C(F)(F)F)c3)cc2)c1 | 51.4%
17 | CN1CCN(CCCOc2ccc3ncnc(Nc4ccc(Oc5cccc(F)c5)c(Cl)c4)c3c2)CC1 | -5.39% (active)
18 | C/C(C=O)=C\c1ccc2c(c1)OCO2 | 116%
19 | N#Cc1c(-c2ccccc2)c(C#N)c2c(C#N)c(N)nn2c1N | 31.9%
20 | C=CCN=C(N)SCCCCCCSC(N)=NCC=C | 103%

Row | SMILES | growth
21 | Cc1ccc(C)n1/C=C/n1c(C)ccc1C | 16.2%
22 | COc1cc(/C=C/c2cc(/C=C/c3ccc(O)c(OC)c3)n(C(=O)Nc3ccc(F)cc3)n2)ccc1O | 17.4%
23 | O=c1[nH]cnc2c1C(c1ccc(Br)cc1)c1sc3c(F)cccc3c1O2 (stereo not given) | 84.4%
24 | COc1cc2c(c(OC)c1OC)C(=O)CC(c1cccc(NC(=O)c3ccccc3Br)c1)O2 (stereo not given) | 102%
25 | CSCCC(NC(=O)c1ccccc1)C(=O)N/N=C1\S/C(=C/c2ccc(Cl)cc2)C(=O)N1C (stereo not given) | 95.7%
26 | CC/C(Cc1ccccc1)=C(\c1ccc(OCCN2CCCCCC2)cc1)c1ccc(OC(=O)NCc2ccccc2)cc1 | 63.5%
27 | O=C(CCCCNC(=O)c1cc(=O)c(O)co1)Nc1ccccc1 | 99%
28 | O=C1N[C@@H]2[C@@H](O)[C@@H](O)[C@H](O)C[C@H]2c2cc3c(c(O)c21)OCCO3 | -16.7% (active)
29 | O=C(CSc1nnc2sc(Nc3cccc(Cl)c3)nn12)c1ccc(F)cc1 | 101%
30 | O=C(Cn1nnc([N+](=O)[O-])n1)c1ccccc1 | 96.1%
31 | Nc1c(C(=O)Nc2ccncc2)sc2nc3c(cc12)CCCCC3 | 98.9%
32 | COc1ccc2nc(Cl)c(/C=C/C(=O)c3ccc(NC(=O)CSc4nnc(-c5ccc(Cl)c(Cl)c5)n4-c4ccccc4)cc3)cc2c1 | 76.3%
33 | COc1ccc(C(c2cc(OC)c(OC)c(OC)c2)N2CCN(Cc3ccccc3)CC2)cc1 (stereo not given) | 63%
34 | C[Se]C(=O)CC1=C2C=C(F)C=CC2/C(=C\c2ccc(S(C)=O)cc2)C1C (stereo not given) | 21.3%
35 | COc1ccc(C2CC(c3ccc(Nc4nc(Nc5ccc(F)cc5)nc(Nc5ccc(F)cc5)n4)cc3)=NN2C(C)=O)cc1 (stereo not given) | 101%
36 | CC(C)c1ccc(-n2c(=S)[nH]c3sc4c(c3c2=O)CCC(=O)C4)cc1 | 63.1%
37 | COc1ccc2cc(-c3cnc4nonc4n3)ccc2c1 | 60.3%
38 | Nc1ccc([N+](=O)[O-])cc1N=C/C=C/c1ccccc1 | 64.8%
39 | COc1ccc(-c2cc(-c3ccc(OC)cc3)nc(NCCCNc3ccnc4cc(Cl)ccc34)n2)cc1 | -62.6% (active)
40 | CCN(CC)c1ccc(N2C(=O)/C(=C/c3cccs3)SC2=S)cc1 | 99.4%
